Here are results for 19 compounds from PubChem BioAssay.

Experiment [1] in a line: sensitizers of A549 cells to miR-34 induction, primary screen, imaging, A549 dox-inducible miR-34, nuclei and caspase counts (AID 1347080). Note: test concentration not given here. The following applies: A549 miR-34 inducible, Hoechst nuclei count, 48 h.
A short description of experiment [2]: viability rescue of complex I mutant cybrids, primary screen, cell-based, galactose medium, ATP luminescence (AID 1645843;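 active = z-score of at least 1.8 in each of two replicates, scored against plate mean and spread of sample wells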;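 note: positive z means more ATP and so rescue of galactose-driven cybrid death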). The following applies: complex I mutant cybrid cells, 72 h, stronger effect = higher value.
Setting [3] is: stronger effect = lower value, cell number ratio, induced over uninduced.
Where [4] appears, read: measured here: relative caspase fold change +Dox/-Dox.
[5] abbreviates: measured here: total cells with miR-34 induction, stronger effect = lower value.
Setting [6] is: measured here: total cells without miR-34 induction.

Activity calls are given as the source filed them.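 Rule for the calls, unless noted: active = compounds whose cell count with miR-34 switched on is under 0.7 times the count with it off; inactive = the rest.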

On to `CC1CC2C3CCC4=CC(=O)C=C[C@]4(C)[C@@]3(F)C(O)C[C@]2(C)C1C(=O)CO` (stereo not given in full), for which the fold change in experiment [1] (setting [3]) was 0.805 (inactive); in experiment [1] (setting [4]) it was 1.08. The cell count in experiment [1] (setting [5]) worked out at 6880; in experiment [1] (setting [6]) it was 8550. Also, in experiment [2], the z-score is 1.76 (inactive).
The matching figures for `CN(C)CCC=C1c2ccccc2COc2ccccc21`: 0.942 (inactive), 2.06, 8300, 8810 and -0.535 (inactive).
For `CC[C@]1(O)CC2CN(CCc3c([nH]c4ccccc34)[C@@](C(=O)OC)(c3cc4c(cc3OC)N(C=O)C3[C@@](O)(C(=O)OC)C(OC(C)=O)[C@]5(CC)C=CCN6CC[C@]43C65)C2)C1` (stereo not given in full) the same measures were 0.746 (inactive), 1.38, 1340, 1800 and -1.05 (inactive).
The matching figures for `CC1CNc2c(cccc2S(=O)(=O)NC(CCCN=C(N)N)C(=O)N2CCC(C)CC2C(=O)O)C1` (stereo not given): 0.968 (inactive), 1.83, 10100, 10500 and 0.935 (inactive).
On to `C=CCc1ccccc1OCC(O)CN[C@]1(C)CCC[C@H](C(C)(C)NC(=O)CBr)C1` (stereo not given in full), for which the fold change in experiment [1] (setting [3]) was 0.814 (inactive); in experiment [1] (setting [4]), 1.93. The cell count in experiment [1] (setting [5]) worked out at 70; in experiment [1] (setting [6]), 86. Besides, the z-score in experiment [2] was -1.52 (inactive).
For `NC(C(=O)NC1C(=O)N2C(C(=O)O)=C(Cl)CSC12)c1ccccc1` (stereo not given) the same measures were 1.39 (inactive), 0.686, 9470, 6800 and 0.295 (inactive).
As to `CC1=C(C(=O)O)N2C(=O)C(NC(=O)C(N)c3ccccc3)C2SC1` (stereo not given), the fold change in experiment [1] (setting [3]) was 0.933 (inactive); in experiment [1] (setting [4]) it was 1.4. Also, the cell count was determined as 8950 in experiment [1] (setting [5]) and 9590 in experiment [1] (setting [6]). The z-score in experiment [2] is 0.52 (inactive).
The matching figures for `Nc1nc(Cl)nc2c1ncn2C1OC(CO)C(O)C1O` (stereo not given): 1.26 (inactive), 0.688, 2120, 1680 and -0.02 (inactive).
For `CCN1CCCC1CNC(=O)c1c(O)c(Cl)cc(Cl)c1OC` (stereo not given) the same measures were 1.02 (inactive), 1.39, 9680, 9480 and 0.65 (inactive).
For `CC(=O)O[C@@]12COC1CC(O)[C@@]1(C)C(=O)C(O)C3=C(C)C(OC(=O)C(O)C(NC(=O)OC(C)(C)C)c4ccccc4)C[C@](O)(C(OC(=O)c4ccccc4)C21)C3(C)C` (stereo not given in full) the same measures were 1.14 (inactive), 1.25, 3410, 2990 and -1.09 (inactive).
With `CC(C)(C)NC(=O)C1CN(Cc2cccnc2)CCN1CC(O)CC(Cc1ccccc1)C(=O)NC1c2ccccc2CC1O` (stereo not given), the fold change in experiment [1] (setting [3]) was 0.967 (inactive); in experiment [1] (setting [4]), 1.5. The cell count in experiment [1] (setting [5]) was 9380; in experiment [1] (setting [6]) it was 9700. Moreover, the z-score in experiment [2] was 1.61 (inactive).
For `CC1(C)SC2C(N=CN3CCCCCC3)C(=O)N2C1C(=O)O` (stereo not given) the same measures were 0.941 (inactive), 1.42, 9640, 10200 and 0.33 (inactive).
The matching figures for `CC1CN(CCCn2c3ccccc3c3ccccc32)CC(C)N1` (stereo not given): 0.806 (inactive), 1.22, 6730, 8340 and -1.61 (inactive).
As to `CNC(=O)[C@H]1O[C@@H](n2cnc3c(NCc4ccc(I)cc4)nc(Cl)nc32)[C@H](O)[C@@H]1O`, the fold change was 1.02 (inactive) in experiment [1] (setting [3]) and 1.05 in experiment [1] (setting [4]). Moreover, the cell count in experiment [1] (setting [5]) amounted to 5610; in experiment [1] (setting [6]) it was 5510. Also, the z-score in experiment [2] is 1.29 (inactive).
The matching figures for `O=C(OC1C(Oc2ccccc2COC(=O)C2(O)C=CCCC2=O)OC(CO)C(O)C1O)c1ccccc1` (stereo not given): 0.897 (inactive), 1.99, 1640, 1830 and -1.2 (inactive).
Turning to `CC(=O)OC1CC2CCC3C(CCC4(C)C3CC([N+]3(C)CCCCC3)C4OC(C)=O)C2(C)CC1[N+]1(C)CCCCC1` (stereo not given), the fold change in experiment [1] (setting [3]) is 0.885 (inactive); in experiment [1] (setting [4]), 2.7. Further, the cell count in experiment [1] (setting [5]) is 8890; in experiment [1] (setting [6]), 10000. Also, the z-score in experiment [2] is 0.825 (inactive).
For `CN1C(=O)CCC1c1cccnc1` (stereo not given) the same measures were 0.988 (inactive), 2.52, 9830, 9950 and 0.965 (inactive).
For `COC(=O)C[C@](O)(CCCC(C)(C)O)C(=O)OC1C(OC)=C[C@]23CCCN2CCc2cc4c(cc2C13)OCO4` (stereo not given in full) the same measures were 0.85 (inactive), 0.957, 1590, 1870 and -1.86 (inactive).
The matching figures for `CC#C[C@]1(O)CCC2C3CCC4=CC(=O)CCC4=C3C(c3ccc(N(C)C)cc3)C[C@@]21C` (stereo not given in full): 0.84 (inactive), 0.861, 5600, 6670 and -0.035 (inactive).
